Assay results as given in PubChem BioAssay (NCATS).
Records with an inconclusive call do not appear. A call without a number means that no potency is given here. Values without a mark were called inactive. Active and inactive are the calls of the source. Unless noted, the call rests on the fitted dose curve; in most records, active means well fitted curve in the direction sought with a large enough effect; inconclusive means small, poorly fitted or top-dose-only effect, or another doubt; inactive means no such curve, though single readings can be large; an effect the other way counts as inactive or inconclusive.

Key:
[1] = Confirmatory screen NINDS Rhodamine qHTS for Zika virus inhibitors (AID 1347161); further: nearly all actives have a fitted effect of over 60% in size; further: potency means the concentration at half of the fitted maximal effect
Outline: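 Rhodamine110-peptide cleavage (1.5 µM substrate) by 25 nM linked NS2B-NS3 enzyme at pH 8.0 (Tris, Tween 20), after 15 min RT preincubation with compounds; 15-min fluorescence change normalized to controls and Hill-fitted.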

[2] = target: Cytochrome P450 2C9 (Homo sapiens) (UniProt P11712); assay: Cytochrome P450 family 2 subfamily C member 9 (CYP2C9) small molecule antagonists: luciferase biochemical (cell-free) qHTS assay (AID 1645842; active means well fitted curve in the direction sought with a large enough effect in the repeat runs; an effect the other way counts as inactive or inconclusive; further: potency means the concentration at half of the fitted maximal effect; nearly all actives have a fitted effect of over 55% in size)
Outline: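 P450-Glo CYP2C9 system: proluciferin substrate with enzyme in mix containing 0.4% BSA, 10 min at room temperature, then NADPH regeneration solution added and incubated 1 h at 37C. Detection reagent stopped reaction; luminescence read after 20 min as RLU.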

[3] = NCATS anti-infectives library activity on HEK293 viability as a counter-qHTS vs the C. elegans viability qHTS (AID 1745854); further: potency means the concentration at half of the fitted maximal effect
Outline: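 CellTiter-Glo luminescence, read on a CCD imager, scored viability of HEK293 cells after 24 hr compound exposure at 37C. Library tested in several concentrations, 1:5 steps, up to 41.7 uM; digitonin served as control.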

[4] = target: Glucocorticoid receptor (Homo sapiens) (UniProt P04150); assay: qHTS assay for small molecule antagonists of glucocorticoid receptor signaling (AID 588533; active means well fitted inhibition curve with a large enough effect in the signal ratio, with a control signal flat, not every such curve was filed as active; the % refers to the signal ratio;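 further: cells stimulated with 2 nM dexamethasone as agonist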; further: potency means the concentration at half of the fitted maximal effect)
Outline: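 Antagonist-mode qHTS: compound titrations added to GRE-bla HeLa cells, then dexamethasone 2 nM final; 18 h, 37 C. CCF4 FRET fluorescence normalized to dexamethasone and DMSO; IC50 from Hill fit.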

[5] = target: Peroxisome proliferator-activated receptor delta (Homo sapiens) (UniProt Q03181); assay: qHTS assay for small molecule agonists of peroxisome proliferator-activated receptor delta signaling (AID 588534; calls by dose curve; further: potency means the concentration at half of the fitted maximal effect)
Outline: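 Titration series tested in agonist mode on beta-lactamase reporter cells; 18 hrs at 37 C after a 5 hr pre-incubation. Readout: CCF4 fluorescence, 2 hrs RT. Hill equation gives EC50 and maximal response.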

[6] = target: Vitamin D3 receptor (Homo sapiens) (UniProt P11473); assay: qHTS assay for small molecule agonists of vitamin D receptor signaling (AID 588543; calls by dose curve; further: potency means the concentration at half of the fitted maximal effect)
Outline: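 qHTS in agonist mode: compound titrations stimulate a VDR-driven β-lactamase reporter in HEK293T cells over 16 h at 37 °C. Response normalized to 50 nM 1α,25-dihydroxyvitamin D3 = 100%, DMSO = 0%; Hill fitting gives EC50 and maximal response.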

[7] = qHTS assay for small molecule activators of the p53 signaling pathway (AID 651743; active means well fitted activation curve with a large enough effect in the signal ratio, not every such curve was filed as active; the % refers to the signal ratio; further: potency means the concentration at half of the fitted maximal effect); settings: HCT-116 p53RE-bla, beta-lactamase FRET ratio, 16 h; activation: active compounds read high
Outline: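 Reporter: beta-lactamase driven by p53 response elements, stably integrated in HCT-116 cells. Cells seeded at 4,000/well, 5 h preincubation, compound (DMSO) 16 h at 37 C; B/G FRET substrate 2 h RT; fluorescence intensity read.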

[8] = target: ATP-dependent 6-phosphofructokinase (Trypanosoma brucei brucei) (UniProt O15648); assay: qHTS Assay to Find Inhibitors of T. brucei phosphofructokinase: hit validation (AID 492961); further: potency means the concentration at half of the fitted maximal effect
Outline: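 Luminescence from ADP-Glo reports ADP generated as T. brucei PFK (1.25 nM) phosphorylates 0.5 mM fructose-6-phosphate using 0.1 mM ATP. Reactions ran 45 min at room temperature, pH 8.0.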

[9] = qHTS for Inhibitors of the Functional Ribonucleoprotein Complex (vRNP) of Lassa (LASV) Arenavirus: Viability assay - alamar blue signal for LASV Primary Screen (AID 1347083; calls by dose curve; tested in HEK293 reporter line; further: nearly all actives have a fitted effect of over 80% in size)
[10] = qHTS for Inhibitors of the Functional Ribonucleoprotein Complex (vRNP) of Lymphocytic Choriomeningitis Arenaviruses (LCMV): Viability assay - alamar blue signal for LCMV Primary Screen (AID 1347085; calls by dose curve; tested in HEK293 reporter line; further: nearly all actives have a fitted effect of over 80% in size)
[11] = target: Nucleoprotein (Lymphocytic choriomeningitis virus (strain Armstrong)) (UniProt P09992); assay: qHTS for Inhibitors of the Functional Ribonucleoprotein Complex (vRNP) of Lymphocytic Choriomeningitis Arenaviruses (LCMV): LCMV Primary Screen - GLuc reporter signal (AID 1347086; calls by dose curve; further: nearly all actives have a fitted effect of over 70% in size)
CP238 = assay: qHTS profiling for inhibitors of Plasmodium falciparum proliferation (AID 504749); further: nearly all actives have a fitted effect of over 60% in size; further: potency means the concentration at half of the fitted maximal effect; settings: P. falciparum in erythrocytes, SYBR Green DNA, 72 h; series mostly up to 28.7 µM
Outline: (§1)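 SYBR Green fluorescence (ex 485 nm, em 535 nm) reports parasite DNA after 72 h compound exposure of infected red cells at 0.3% parasitemia, 2.5% hematocrit; signal normalized to 0.29 uM artemisinin and vehicle wells.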

CP247 = assay: as above; settings: P. falciparum in erythrocytes, SYBR Green DNA, 72 h; series mostly up to 28.7 µM
Outline: as §1

CP286 = assay: as above; settings: P. falciparum in erythrocytes, SYBR Green DNA, 72 h; series mostly up to 28.7 µM
Outline: as §1

DFO2036 = assay: as above; settings: P. falciparum in erythrocytes, SYBR Green DNA, 72 h; series mostly up to 28.7 µM
Outline: as §1

Dd2 = assay: as above; settings: P. falciparum in erythrocytes, SYBR Green DNA, 72 h; series mostly up to 28.7 µM
Outline: as §1

GB4 = assay: as above; settings: P. falciparum in erythrocytes, SYBR Green DNA, 72 h; series mostly up to 28.7 µM
Outline: as §1

HB3 = assay: as above; settings: P. falciparum in erythrocytes, SYBR Green DNA, 72 h; series mostly up to 28.7 µM
Outline: as §1

TAB109 = assay: as above; settings: P. falciparum in erythrocytes, SYBR Green DNA, 72 h; series mostly up to 28.7 µM
Outline: as §1

W2 = assay: as above; settings: P. falciparum in erythrocytes, SYBR Green DNA, 72 h; series mostly up to 28.7 µM
Outline: as §1

Chain of Glucocorticoid receptor (Homo sapiens) (P04150 whole entry, looked up): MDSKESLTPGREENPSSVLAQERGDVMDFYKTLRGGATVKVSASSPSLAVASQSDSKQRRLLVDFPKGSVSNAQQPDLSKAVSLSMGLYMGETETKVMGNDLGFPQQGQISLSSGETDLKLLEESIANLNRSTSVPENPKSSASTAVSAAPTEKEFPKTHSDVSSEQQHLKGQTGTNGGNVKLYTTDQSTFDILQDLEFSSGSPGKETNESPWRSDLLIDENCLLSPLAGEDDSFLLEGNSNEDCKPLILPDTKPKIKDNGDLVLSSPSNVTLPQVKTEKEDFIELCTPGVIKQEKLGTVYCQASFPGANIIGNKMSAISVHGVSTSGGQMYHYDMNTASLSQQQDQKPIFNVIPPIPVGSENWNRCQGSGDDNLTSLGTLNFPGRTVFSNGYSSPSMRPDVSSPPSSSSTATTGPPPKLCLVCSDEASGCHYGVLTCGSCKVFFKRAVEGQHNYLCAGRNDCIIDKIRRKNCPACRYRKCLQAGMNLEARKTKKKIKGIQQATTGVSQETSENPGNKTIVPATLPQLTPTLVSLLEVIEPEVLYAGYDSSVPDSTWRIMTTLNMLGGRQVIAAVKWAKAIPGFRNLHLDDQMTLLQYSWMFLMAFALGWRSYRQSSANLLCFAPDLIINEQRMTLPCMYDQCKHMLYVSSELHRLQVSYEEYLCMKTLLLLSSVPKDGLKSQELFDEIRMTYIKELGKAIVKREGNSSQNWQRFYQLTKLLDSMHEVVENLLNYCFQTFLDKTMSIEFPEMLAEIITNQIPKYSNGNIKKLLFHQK
Chain of Peroxisome proliferator-activated receptor delta (Homo sapiens) (Q03181 whole entry, looked up): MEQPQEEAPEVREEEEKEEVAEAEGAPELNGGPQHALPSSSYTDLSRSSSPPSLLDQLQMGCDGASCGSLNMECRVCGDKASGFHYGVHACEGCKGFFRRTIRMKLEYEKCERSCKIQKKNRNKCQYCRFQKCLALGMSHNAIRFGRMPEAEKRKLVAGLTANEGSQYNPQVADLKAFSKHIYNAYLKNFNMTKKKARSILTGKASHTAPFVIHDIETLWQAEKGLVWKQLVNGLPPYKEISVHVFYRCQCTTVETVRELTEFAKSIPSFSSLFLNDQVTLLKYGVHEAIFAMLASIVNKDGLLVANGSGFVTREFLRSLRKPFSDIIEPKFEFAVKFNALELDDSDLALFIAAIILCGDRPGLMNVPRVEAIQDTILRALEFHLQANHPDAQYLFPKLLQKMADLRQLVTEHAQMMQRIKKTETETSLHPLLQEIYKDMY
Chain of Vitamin D3 receptor (Homo sapiens) (P11473 whole entry, looked up): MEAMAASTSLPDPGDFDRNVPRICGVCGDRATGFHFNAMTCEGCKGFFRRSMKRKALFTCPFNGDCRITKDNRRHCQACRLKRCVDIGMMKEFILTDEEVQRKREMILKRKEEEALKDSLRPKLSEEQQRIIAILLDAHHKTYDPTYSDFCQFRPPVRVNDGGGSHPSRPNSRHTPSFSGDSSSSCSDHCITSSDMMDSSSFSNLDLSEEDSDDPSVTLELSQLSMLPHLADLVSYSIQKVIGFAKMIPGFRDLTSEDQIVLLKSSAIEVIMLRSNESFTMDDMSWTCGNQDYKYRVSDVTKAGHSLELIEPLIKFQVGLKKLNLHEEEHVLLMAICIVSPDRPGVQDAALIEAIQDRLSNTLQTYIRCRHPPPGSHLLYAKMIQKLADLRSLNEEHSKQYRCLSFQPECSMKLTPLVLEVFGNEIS
Chain of Nucleoprotein (Lymphocytic choriomeningitis virus (strain Armstrong)) (P09992 whole entry, looked up): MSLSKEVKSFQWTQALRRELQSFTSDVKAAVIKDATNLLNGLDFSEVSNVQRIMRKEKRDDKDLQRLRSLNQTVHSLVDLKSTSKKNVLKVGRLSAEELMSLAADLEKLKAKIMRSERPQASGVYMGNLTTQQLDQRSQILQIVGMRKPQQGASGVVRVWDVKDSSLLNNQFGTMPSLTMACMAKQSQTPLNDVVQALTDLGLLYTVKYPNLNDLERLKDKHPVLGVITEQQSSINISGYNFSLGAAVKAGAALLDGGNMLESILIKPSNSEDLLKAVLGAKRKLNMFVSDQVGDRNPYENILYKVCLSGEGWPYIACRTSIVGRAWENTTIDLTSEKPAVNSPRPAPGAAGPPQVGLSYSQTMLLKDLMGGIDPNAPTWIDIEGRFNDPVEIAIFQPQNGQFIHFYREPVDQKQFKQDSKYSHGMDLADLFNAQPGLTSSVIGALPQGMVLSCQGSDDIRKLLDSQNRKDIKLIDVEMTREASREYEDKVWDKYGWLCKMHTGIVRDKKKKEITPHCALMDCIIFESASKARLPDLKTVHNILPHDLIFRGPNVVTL
Chain of ATP-dependent 6-phosphofructokinase (Trypanosoma brucei brucei) (O15648 whole entry, looked up): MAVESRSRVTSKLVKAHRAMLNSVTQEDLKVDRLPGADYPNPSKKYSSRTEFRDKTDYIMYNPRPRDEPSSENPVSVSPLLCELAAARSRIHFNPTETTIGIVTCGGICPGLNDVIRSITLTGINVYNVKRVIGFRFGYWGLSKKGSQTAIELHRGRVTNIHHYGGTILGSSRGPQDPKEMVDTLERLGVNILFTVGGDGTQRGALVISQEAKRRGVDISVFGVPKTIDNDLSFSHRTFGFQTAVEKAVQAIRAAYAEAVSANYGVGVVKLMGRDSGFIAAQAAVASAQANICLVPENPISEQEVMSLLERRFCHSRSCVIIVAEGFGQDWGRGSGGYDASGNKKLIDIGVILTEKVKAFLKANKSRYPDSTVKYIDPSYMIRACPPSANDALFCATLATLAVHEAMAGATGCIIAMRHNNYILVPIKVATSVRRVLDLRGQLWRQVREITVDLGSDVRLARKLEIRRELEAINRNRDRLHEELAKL
Chain of Cytochrome P450 2C9 (Homo sapiens) (P11712 whole entry, looked up): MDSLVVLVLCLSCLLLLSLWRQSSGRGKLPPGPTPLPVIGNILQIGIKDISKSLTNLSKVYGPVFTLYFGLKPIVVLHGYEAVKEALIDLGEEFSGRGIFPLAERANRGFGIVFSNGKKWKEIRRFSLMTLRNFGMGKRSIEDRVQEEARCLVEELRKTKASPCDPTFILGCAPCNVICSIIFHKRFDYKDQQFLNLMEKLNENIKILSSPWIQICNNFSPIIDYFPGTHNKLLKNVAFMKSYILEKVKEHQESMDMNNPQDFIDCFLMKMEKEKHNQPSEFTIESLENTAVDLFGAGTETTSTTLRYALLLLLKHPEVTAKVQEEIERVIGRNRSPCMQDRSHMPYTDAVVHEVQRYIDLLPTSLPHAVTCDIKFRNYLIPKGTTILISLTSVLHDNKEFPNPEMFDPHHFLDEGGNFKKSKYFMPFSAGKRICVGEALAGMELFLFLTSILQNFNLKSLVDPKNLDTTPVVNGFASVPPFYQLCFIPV

Question: For `CC(C)=CCC[C@]1(C)C=Cc2c(O)c3c(c(CC=C(C)C)c2O1)O[C@]12C(=C[C@@H]4CC1C(C)(C)O[C@@]2(C/C=C(/C)C(=O)O)C4=O)C3=O`, which Potency [1] is on record?
Answer: 2.48 µM (active)

Question: For `Cc1ccc(-n2nccn2)c(C(=O)N2CCN(c3nc4cc(Cl)ccc4o3)CCC2C)c1` (stereo not given), which Potency [2] is on record?
Answer: 1.34 µM (active)

Question: Which Potency [2] does the source give for `OC(CNc1ccccc1)Cn1c2ccc(Br)cc2c2cc(Br)ccc21` (stereo not given) here?
Answer: 5.35 µM (active)

Question: For `Cc1sc2c(c1C)C(c1ccc(Cl)cc1)=N[C@@H](CC(=O)Nc1ccc(O)cc1)c1nnc(C)n1-2`, which Potency [3] is on record?
Answer: inactive

Question: With `C[C@@H]1Cc2c(Cl)cc(C(=O)N[C@@H](Cc3ccccc3)C(=O)O)c(O)c2C(=O)O1` as the compound, how does the Potency [4] read?
Answer: 0.891 µM (active)

Question: And the Potency [5]?
Answer: 39.8 µM (active)

Question: And the Potency [6]?
Answer: 44.7 µM (active)

Question: And the Potency [7]?
Answer: 0.891 µM (active)

Question: For `CC[C@H]1/C=C\C=C/C[C@@H](C)[C@H](O)[C@@](C)(O)C(=O)[C@@H](C)[C@H](O)[C@@H](C)C(=O)[C@@H](C)[C@H](O)[C@@H](C)/C=C\C(=O)O[C@@H]2[C@H](C)[C@H](CC1)O[C@]1(CC[C@H](C)[C@H](C[C@@H](C)O)O1)[C@H]2C`, which Potency [3] is on record?
Answer: 15.8 µM (active)

Question: What does the source list for `C[N+](C)(C)CC(=O)[O-]`?
Answer: Potency [8]: inactive; Potency [9]: inactive; Potency [10]: inactive; Potency [11]: inactive; Potency (CP238): inactive; Potency (CP247): inactive; Potency (CP286): inactive; Potency (DFO2036): inactive; Potency (Dd2): inactive; Potency (GB4): inactive; Potency (HB3): inactive; Potency (TAB109): inactive; Potency (W2): inactive

Question: Which Potency [8] does the source give for `Oc1cc[c]([Hg][Cl])cc1` here?
Answer: 2.82 µM (active)

Question: What about the Potency (CP238) of the same compound?
Answer: 10 µM (active)

Question: And the Potency (CP247)?
Answer: 5.01 µM (active)

Question: And the Potency (CP286)?
Answer: 10 µM (active)

Question: What about the Potency (DFO2036) of the same compound?
Answer: 8.91 µM (active)

Question: And the Potency (Dd2)?
Answer: 11.2 µM (active)

Question: What about the Potency (GB4) of the same compound?
Answer: 6.75 µM (active)

Question: What about the Potency (HB3) of the same compound?
Answer: 11.2 µM (active)

Question: And the Potency (TAB109)?
Answer: 7.08 µM (active)

Question: And the Potency (W2)?
Answer: 5.36 µM (active)

Question: For `CCOc1cc(C=O)ccc1O`, which Potency [4] is on record?
Answer: inactive

Question: What about the Potency [5] of the same compound?
Answer: inactive

Question: And the Potency [6]?
Answer: inactive

Question: And the activation [7]?
Answer: -1.8%

Question: For `C[C@@H]1[C@@H]2Cc3ccc(O)cc3[C@@]1(C)CCN2CCc1ccccc1`, which Potency [1] is on record?
Answer: inactive

Question: With `COC(=O)[C@H]1[C@@H](OC(=O)c2ccccc2)C[C@@H]2CC[C@H]1N2C` as the compound, how does the Potency [9] read?
Answer: inactive

Question: And the Potency [10]?
Answer: inactive

Question: And the Potency [11]?
Answer: inactive
